Shown are actives, neighbours in structure and some others; about 17% of the full set was active somewhere.
HepG2 tox = qHTS for Inhibitors of TGF-b: Cytotox Counterscreen; HepG2 CAGA-GFP viability, ATP luminescence, 18 h; Potency, µM (top dose mostly 46.1 µM), actives largely listed as cytotoxic; hit rate 0.76% among 410,000; AID 588856, 2011
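HepG2 CAGA-GFP cells (1000/well, DMEM with 1% FBS) received compound, then TGF-beta at 500 pg/mL final, and were incubated 18 hours at 37 degrees C. Viability was read by CellTiter-Glo luminescence. Media-only wells were set as complete cell-killing and DMSO as no toxicity.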
HT1080NT lethal = qHTS for induction of synthetic lethality in tumor cells producing 2HG: qHTS for the HT-1080-NT fibrosarcoma cell line; HT-1080-NT fibrosarcoma viability, CellTiter-Glo ATP luminescence, 48 h; Potency, µM (highest dose often 46.1 µM), usual class: cytotoxic; hit rate 1.6% among 360,000; AID 686970, 2013;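 also: NT is the 2HG producing partner of a matched IDH1 knockdown line; nearly all actives have a fitted effect of over 55% in size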
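Toxicity toward the 2HG-producing NT line was scored as %Activity, normalised to DMSO and no-cell wells, from CellTiter-Glo luminescence after 48 hours' treatment.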
TDP1 cell noCPT = qHTS for Inhibitors of human tyrosyl-DNA phosphodiesterase 1 (TDP1): qHTS in cells in absence of CPT. DT40 Tdp1-/- hTDP1 cells, no CPT, ATP luminescence, 48 h. Potency, µM (series often up to 46.2 µM), actives largely listed as inhibitors. hit rate 15% among 420,000. AID 686978, 2013; also: nearly all actives have a fitted effect of over 55% in size
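Luminescent ATP content (CellTiter-Glo) served as the growth readout. Knockout chicken DT40 cells expressing human TDP1 were exposed to compounds without camptothecin for a minimum 48 hr at 37 °C.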
HT1080 IDH1KD tx = qHTS for induction of synthetic lethality in tumor cells producing 2HG: qHTS for the HT-1080-IDH1KD cell line. HT-1080 IDH1 knockdown viability, ATP luminescence, 48 h. Potency, µM (highest dose often 46.1 µM), hits mostly cytotoxic. hit rate 2% among 360,000. AID 686971, 2013
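Cytotoxicity counter-line: IDH1KD HT-1080, 48 h, CellTiter-Glo. Curves classed by r2, magnitude and activity.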
TGFb inhibitor = qHTS for Inhibitors of TGF-b; HepG2 CAGA-GFP TGF-b/SMAD3 reporter, GFP fluorescence, 18 h; TGF-beta stimulated, 500 pg/mL final; AID 588855, 2011; Potency, µM (series often up to 46.1 µM), actives largely listed as inhibitors; hit rate 1.2% among 410,000; also: nearly all actives have a fitted effect of over 65% in size
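HEPG2 CAGA-GFP reporter cells (1000/well, DMEM with 1% FBS) received compounds, then recombinant TGF-beta at 500 pg/mL final for 18 hours at 37 degrees C. Per-cell GFP summed per well was normalised to unstimulated and stimulated DMSO controls before curve fitting.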
TDP1 cell CPT = qHTS for Inhibitors of human tyrosyl-DNA phosphodiesterase 1 (TDP1): qHTS in cells in presence of CPT | chicken DT40 Tdp1-/-;hTDP1 cells + 20 nM CPT, ATP luminescence, 48 h | Potency, µM (titrated, usually from 46.2 µM), actives largely listed as inhibitors | hit rate 12% among 420,000 | AID 686979, 2013; also: nearly all actives have a fitted effect of over 55% in size
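Chicken DT40 Tdp1-/- cells stably complemented with human TDP1 were seeded at 400 cells/well in medium containing 20 nM camptothecin, exposed to pin-transferred compounds, and grown at 37 °C for at least 48 hr. Viability was read as ATP luminescence.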
Numbers stand for hits; - = inactive; ? = inconclusive; . = no result shown; [ ] = dose if it differs, or a comment. Calls follow the shape of the dose curve; as a rule, active = well fitted curve in the direction sought with a large enough effect; inconclusive = small, poorly fitted or top-dose-only effect, or another doubt; inactive = no such curve, though single readings can be large; an effect the other way counts as inactive or inconclusive.

SMILES	HepG2 tox	HT1080NT lethal	TDP1 cell noCPT	HT1080 IDH1KD tx	TGFb inhibitor	TDP1 cell CPT
Cc1ccc2c(c1)N=C(c1ccc(Cl)cc1)CO2	-	-	23.1µM	-	-	?
COc1ccc(NC(=O)CC(c2ccco2)C(C)C)cc1 (configuration not stated)	-	-	?	-	-	-
CCC(=O)N1CCN(c2ccc(NC(=O)COc3ccc(C)cc3C)cc2)CC1	-	-	18µM	?	-	?
Cc1oc(-c2ccccc2NC(=O)C2CCC2)nc1CNC(=O)c1c(F)ccc(F)c1F	.	.	-	.	.	-[9.04 µM]
COc1ccccc1/C=C1\Oc2cc(OC(=O)N3CCOCC3)ccc2C1=O	-	-	23µM	-	-	15µM
CC(C)CCNC(=O)C(c1ccc(O)cc1)N(C(=O)C1COc2ccccc2O1)c1cccc(O)c1 (configuration not stated)	-	-	21µM	?	?	?
COc1ccc(N2CC(C(=O)N/N=C/c3c[nH]c4ccccc34)CC2=O)cc1 (configuration not stated)	-	-	-	-	-	-
O=C(NCc1ccco1)/C(=C/C=C\c1ccccc1)NC(=O)c1ccc(Br)o1	-	-	?	?	-	16µM
CCOC(=O)c1ccc(NC(=O)CN2C(=O)CC(c3ccc(C)c(C)c3)=Nc3ccccc32)cc1	-	.	?	.	-	?
O=C(CCc1nc2ccccc2c(=O)[nH]1)OCc1ccc(Cl)cc1Cl	-	-	-	-	-	-
CCSc1nc2c(c(=O)n1Cc1ccccc1)SC(C)C2 (configuration not stated)	-	-	?	-	?	12µM
CCN(CC)c1nc2c(S(=O)(=O)c3cccc(Cl)c3)nnn2c2ccsc12	-	.	21µM	.	?	8.2µM
Cc1cc(/C=C2/SC(=S)N(c3ccc([N+](=O)[O-])cc3)C2=O)c(C)n1-c1cccnc1	-	-	1µM	-	-	1.6µM
CS(=O)(=O)Nc1ccccc1C(=O)OCc1cc(=O)n2nc(C3CCCCC3)sc2n1	-	.	?	.	-	?
Nc1nonc1C(=O)NCCNCc1cc(Br)ccc1OCc1ccccc1F	-	-	21µM	-	-	21µM
COc1ccc2c(c1)c1nnc(SC)nc1n2Cc1ccccc1	.	-	11.2µM	-	.	10µM
CCN(CC)S(=O)(=O)c1ccc(NC(=O)C(OC)c2ccccc2)cc1 (configuration not stated)	-	-	-	-	-	-
Cc1ccc(C)c(N2CCN(C(=O)c3cc4ccccn4n3)CC2)c1	-	-	23µM	-	-	?
Cc1ccc(-c2c(C(=O)NCCc3ccccc3)oc(=O)c3ccccc23)cc1	-	.	?	.	?	15µM
COc1cc(N)c(NC(=O)/C=C/c2nc3cc(OC)c(OC)cc3[nH]2)cc1OC	-	.	-	.	-	-
CC(C)Oc1ccc(OCCNC2CCCC2)cc1	-	-	-	-	-	-
O=C(N/N=C/c1ccccc1O)c1cccc(C(F)(F)F)c1	-	?	3.26µM	2.59µM	?	5.17µM
CCn1cnc2cc(NC(=O)c3ccc(C)cc3)ccc21	-	-	-	-	-	-
COc1ccc(-c2ccc(/C=C(\NC(=O)c3ccccc3)C(=O)N3CCOCC3)o2)cc1	-	-	20.6µM	-	-	14.6µM
OC[C@H]1O[C@@H](n2cnc3c(NCc4ccccc4)ncnc32)[C@H](O)[C@@H]1O	.	.	1.9µM	.	.	2.7µM
SMILES	HepG2 tox	HT1080NT lethal	TDP1 cell noCPT	HT1080 IDH1KD tx	TGFb inhibitor	TDP1 cell CPT
O=C(Nc1ccc(F)c(Cl)c1)c1cc(C2CCCCN2C(=O)c2ccc3c(c2)CCO3)on1 (configuration not stated)	-	-	20.6µM	-	-	16.4µM
COc1cccc(-c2nn(C)c3sc(C(=O)N4CCOCC4)cc23)c1	-	-	?	-	-	-
COc1cccc(OC)c1C(=O)NCc1ccco1	-	-	-	-	-	-
CCc1ccc2[nH]c(=O)c(CN(Cc3ccc4c(c3)OCO4)C(=O)c3ccco3)cc2c1	-	-	?	-	?	23.1µM
CCCCn1nc(C(=O)Nc2nc3c(s2)CCCC3)c2ccccc2c1=O	-	-	?	-	-	?
Cc1cc2nc(-c3ccccc3)c(Cc3cccc(Cl)c3)n2c(C)c1Br	.	-	25.9µM	-	.	?
CS(=O)(=O)NCCNc1ccc(Cl)cc1[N+](=O)[O-]	-	-	?	-	-	-
Cc1cc(C)cc(C(=O)N(Cc2nc(-c3ccc(Cl)cc3)no2)C(C)C)c1	-	.	18µM	.	-	21µM
CC(C)CN(C(=O)CN(C)C(=O)Cc1c(F)cccc1Cl)c1c(N)n(CC(C)C)c(=O)[nH]c1=O	-	-	-	-	-	-
COc1ccc(NCC(=O)N2CCCC2)cc1Cl	-	-	-	-	-	-
O=C(CSc1nnc(-c2ccccc2Br)o1)Nc1nncs1	15.8µM	-	-	-	-	-
Cc1ccc(-c2nc3sc4c(N)ncnc4c3c3c2CCCC3)cc1	-	-	-	-	-	-
CC(C)N1CCN(CC#Cc2ccccc2)CC1CCO (configuration not stated)	-	-	-	-	-	-
NC(=O)c1ccccc1OCc1nnc(-c2ccccc2Br)o1	-	-	29µM	-	-	23µM
COc1ccccc1OCC(=O)N/N=C(\C)c1ccc2ccccc2c1	-	?	?	?	-	?
O=C(O)CCc1nnc(SCC(=O)Nc2cccc(C(F)(F)F)c2)[nH]c1=O	-	-	-	-	-	-
Cc1cc(C)c(S(=O)(=O)Nc2ccc(-c3ccc(N4CCCCC4)nn3)cc2)cc1C	-	.	18µM	.	-	8.2µM
COC(=O)C1C(C(=O)OC)C1(c1ccccc1)c1ccccc1 (configuration not stated)	-	-	-	-	-	-
Cc1ccccc1C(=O)NC(=S)Nc1ccc(Cc2ccncc2)cc1	-	-	?	-	-	-
CC(C)(C)NC(=O)CCN(/N=C/c1ccncc1)C1=NS(=O)(=O)c2ccccc21	-	-	-	-	-	-
CCOc1ccc(/C=N/NC(=O)c2ccccc2NC(=O)c2ccc(OC)cc2)cc1	-	-	?	-	-	?
Cc1nnc(SCC(=O)Nc2sc3c(c2C#N)CCCCC3)n1N	-	-	-	-	-	-
Cc1ccc(-c2nc(CNC(=O)NC3CCCCC3)c(C)o2)cc1	-	.	-	.	-	-
Cc1ccc(NC(=O)COc2coc(CN3CCN(c4ccccc4)CC3)cc2=O)cc1	-	-	21µM	-	-	-
CCCCOCCCn1c(-c2ccco2)nc2nc3ccccc3nc21	-	-	20.6µM	-	-	?

Screens from PubChem.
